Columns and labels:
Type in all cases: functional
Plasmodium falciparum [1] = assay: GSK_TCMDC: Inhibition of Plasmodium falciparum 3D7 in whole red blood cells, using parasite LDH activity as an index of growth. Test compounds present at 2uM
Plasmodium falciparum [2] = assay: GSK_TCMDC: Inhibition of Plasmodium falciparum Dd2 in whole red blood cells, using parasite LDH activity as an index of growth. Test compounds present at 2uM
HepG2 = assay: GSK_TCMDC: Percent inhibition of human HepG2 cell line. Test compounds present at 10uM.

**Q.** Which Inhibition (Plasmodium falciparum [1]) does the source give for `O=C(O)C(F)(F)F.c1cncc(CCNCc2ccc(-c3cccc(-c4nc5ccccc5[nH]4)c3)cc2)c1` here?
**A.** 100%

**Q.** And the Inhibition (Plasmodium falciparum [2])?
**A.** 99%

**Q.** And the Inhibition (HepG2)?
**A.** 39%

**Q.** What does the source list for `CC[C@H](C)CNC(=O)c1ccnc(-c2ccc(CN3CCC(N4CCCC4)CC3)cc2)c1.O=C(O)C(F)(F)F`?
**A.** Inhibition (Plasmodium falciparum [1]): 99%; Inhibition (Plasmodium falciparum [2]): 84%; Inhibition (HepG2): 13%

**Q.** What does the source list for `COc1cccc(-c2cccc(CNC3CCN(CC4Cn5c(=O)ccc6ccc(F)c4c65)CC3)c2)c1.O=C(O)C(F)(F)F` (stereo not given)?
**A.** Inhibition (Plasmodium falciparum [1]): 99%; Inhibition (Plasmodium falciparum [2]): 15%; Inhibition (HepG2): 23%

**Q.** `CC(=O)c1sc(Cc2nc3ccccc3s2)nc1C` was tested. Which Inhibition (Plasmodium falciparum [1]) did it give?
**A.** 94%

**Q.** And the Inhibition (Plasmodium falciparum [2])?
**A.** 88%

**Q.** And the Inhibition (HepG2)?
**A.** 0%

**Q.** Which Inhibition (Plasmodium falciparum [1]) does the source give for `Cc1cc(C2CCN(CCCCNC(=O)c3ccc(NC(=O)c4ccc(Cl)cc4)cc3)CC2)c(C)cc1OCc1ccncc1.Cl` here?
**A.** 100%

**Q.** And the Inhibition (Plasmodium falciparum [2])?
**A.** 92%

**Q.** And the Inhibition (HepG2)?
**A.** 33%

**Q.** For `COc1cc(C(=O)NC2CCN(Cc3ccccc3)CC2)ccc1-c1nc2c(Cl)cc(C(F)(F)F)cc2[nH]1`, which Inhibition (Plasmodium falciparum [1]) is on record?
**A.** 100%

**Q.** What about the Inhibition (Plasmodium falciparum [2]) of the same compound?
**A.** 56%

**Q.** And the Inhibition (HepG2)?
**A.** 7%

**Q.** With `COc1ccc(-c2cc(-c3nc4cc(C(=O)N5CCOCC5)ccc4[nH]3)c(=O)n(C)c2)cc1OC.O=C(O)C(F)(F)F` as the compound, how does the Inhibition (Plasmodium falciparum [1]) read?
**A.** 93%

**Q.** What about the Inhibition (Plasmodium falciparum [2]) of the same compound?
**A.** 95%

**Q.** And the Inhibition (HepG2)?
**A.** 6%

**Q.** What does the source list for `Nc1ncc(-c2ccccc2)cc1-c1cccc2ncccc12.O=C(O)C(F)(F)F`?
**A.** Inhibition (Plasmodium falciparum [1]): 97%; Inhibition (Plasmodium falciparum [2]): 99%; Inhibition (HepG2): 82%

**Q.** What does the source list for `CSc1nc2cc3c(cc2n1C(=O)c1ccc(C)cc1)OCCO3`?
**A.** Inhibition (Plasmodium falciparum [1]): 99%; Inhibition (Plasmodium falciparum [2]): 0%; Inhibition (HepG2): 0%

**Q.** Which Inhibition (Plasmodium falciparum [1]) does the source give for `Cc1cc(N[C@@H](Cc2ccccc2)C(=O)NCCOc2ccccc2)nc(NCCc2ccc(F)cc2)n1.O=C(O)C(F)(F)F` here?
**A.** 99%

**Q.** And the Inhibition (Plasmodium falciparum [2])?
**A.** 86%

**Q.** And the Inhibition (HepG2)?
**A.** 5%

From ChEMBL document CHEMBL1157539, “Thousands of chemical starting points for antimalarial lead identification” (Nature, 2010)
